The record followed here is the OligoGym collection.
Note: reference of the scale not given here.

One test addresses SGTA. Briefly: pooled miR-30 sensor sort-seq; sequence = guide strand. The conditions noted are these: shRNA.
Consider TCATCTGCTCGTTTCCTTCGGT, for which the sensor-assay potency score (higher = more potent) is 0.113.

Sequence TGAGCTGCTCTATCAACTCTGG gave a sensor-assay potency score (higher = more potent) of -0.693.

Turning to TTGAGCTCGATGGCTTTTCCGT, the sensor-assay potency score (higher = more potent) is -0.866.

Regarding TATCTTGAGGTTGGACTTGTAT, the sensor-assay potency score (higher = more potent) is -0.792.

As for TTCCACTTTCATCTGCTCGTTT, the sensor-assay potency score (higher = more potent) came to 0.488.

For TTCTGCTGCTGCATCTGCTGGG, the sensor-assay potency score (higher = more potent) came out at 0.386.

TAGGCCTTGCTGTAGGCCGGGT gave a sensor-assay potency score (higher = more potent) of -1.17.

On to TTGTATGTCTCGTTGTCGGGGT, for which the sensor-assay potency score (higher = more potent) is 0.213.

In turn, TATCAACTCTGGGTTCTGCTGC gave a sensor-assay potency score (higher = more potent) of 0.409.

For AAGGTCACTGTCTTCTACCGTC, the sensor-assay potency score (higher = more potent) amounted to 0.33.

TTTTCCACTTTCATCTGCTCGT had a sensor-assay potency score (higher = more potent) of -0.241.

For TTGGACTTGTATGTCTCGTTGT, the sensor-assay potency score (higher = more potent) was 0.614.

For a further test, the target named is SH3YL1. The test is described as above. The conditions noted are these: shRNA.
Consider TTGCATTGATTCGTTGTCCTTC, for which the sensor-assay potency score (higher = more potent) amounted to 0.55.

TAACTGTGATTCTGTCTCCAGC showed a sensor-assay potency score (higher = more potent) of -0.946.

Sequence TTGTCCTTCATTTTCATACTTT returned a sensor-assay potency score (higher = more potent) of -0.366.

On to TTTCATAAAGATCTTCGGCTTG, for which the sensor-assay potency score (higher = more potent) was -0.146.

In turn, TTTTCTTGCATTGATTCGTTGT returned a sensor-assay potency score (higher = more potent) of 0.574.

Consider TTAACTAGTAAATCCTGTCAGT, for which the sensor-assay potency score (higher = more potent) is -0.0626.

With TTGCTTAACTAGTAAATCCTGT, the sensor-assay potency score (higher = more potent) amounted to 0.218.

For the sequence TTATATTCATTTCTGTTGCTTT, the sensor-assay potency score (higher = more potent) is -0.121.

In turn, TTGAGAGCCAGAGTTCAGCTGG had a sensor-assay potency score (higher = more potent) of 0.176.

In turn, TTGGAGGTAATTCTTTAGCAGA registered a sensor-assay potency score (higher = more potent) of -1.34.

The sequence ATAACTGTGATTCTGTCTCCAG registered a sensor-assay potency score (higher = more potent) of -0.286.
